A short description of experiment [1]: NCI Yeast Anticancer Drug Screen. Data for the rad50 strain (AID 155).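 Also: 0% = growth of vehicle-only cultures of the same strain.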 The note with it: S. cerevisiae rad50 strain growth inhibition, hits give high values. Summed up: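 Genetically altered yeast (DNA repair pathway); compound treatment; growth inhibition vs vehicle ctrl.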
The nature of experiment [2]: NCI Yeast Anticancer Drug Screen. Data for the mec2-1 strain (AID 157). The following applies: S. cerevisiae mec2-1 strain, hits give high values. The procedure, abridged:
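Vehicle-treated cultures served as reference for growth inhibition of compound-exposed mec2-1 yeast.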

Experiment [3] can be described thus: NCI Yeast Anticancer Drug Screen. Data for the sgs1 mgt1 strain (AID 161).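 Also: 0% = growth of cultures given vehicle only.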 The note with it: S. cerevisiae sgs1 mgt1 strain, hits give high values. The procedure, abridged: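 Read-out: growth inhibition vs vehicle controls. Cells: mutant yeast strain deficient in DNA damage repair.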
Experiment [4] in a line: NCI Yeast Anticancer Drug Screen. Data for the cln2 rad14 strain (AID 165).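 Also: 0% = growth equal to vehicle treated cultures.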 The following applies: S. cerevisiae cln2 rad14 strain, hits give high values. Summed up: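 Each compound was tested on cln2 rad14 yeast. Inhibition of growth was calculated against vehicle-exposed controls.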
Experiment [5] can be described thus: NCI Yeast Anticancer Drug Screen. Data for the bub3 strain (AID 167). The note with it: S. cerevisiae bub3 mutant strain, hits give high values. Summed up:
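Yeast carrying a defined mutation is treated with each compound, and growth is compared with that of vehicle-exposed cells to give inhibition.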

Experiment [6] can be described thus: NCI Yeast Anticancer Drug Screen. Data for the mlh1 rad18 strain (AID 175). The following applies: S. cerevisiae mlh1 rad18 strain growth inhibition, hits give high values. Summed up: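 Vehicle-treated cultures served as the reference for growth inhibition in a yeast strain carrying DNA damage repair alterations exposed to each compound.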
Setting [7] is: at 5.0 µM (retest, dose inferred, filed as 0.5).
Where [8] appears, read: at 50.0 µM (retest, dose inferred, filed as 5.0).

The structures appear in SMILES notation. The panel holds about 79,000 compounds, 15% with a hit somewhere; the sample as a whole holds those more often. A number with no mark means an inactive call. Activity calls are given as the source filed them. Rule as the data show it: active = growth inhibition above about 70%; inactive = the rest.

In the case of `OCCC1CCN(CC/C=C2/c3ccc(F)cc3Sc3ccc(C(F)(F)F)cc32)CC1`, the growth inhibition in experiment [1] (setting [7]) is 26%; in experiment [1] (setting [8]), 59%; in experiment [1] (at 50.0 µM), 37.4%; in experiment [2] (setting [7]) it was 7%; in experiment [2] (setting [8]), 45%; in experiment [2] (at 50.0 µM) it was 62.9%. Further, the growth inhibition in experiment [3] (setting [7]) was 21%; in experiment [3] (setting [8]), 68%; in experiment [3] (at 50.0 µM) it was 82.6% (active); in experiment [4] (setting [7]) it was 18%; in experiment [4] (setting [8]), 52%; in experiment [4] (at 50.0 µM), 71.4% (active). For the same compound, the growth inhibition is 4% in experiment [5] (setting [7]); 38% in experiment [5] (setting [8]); 64.5% in experiment [5] (at 50.0 µM); 24% in experiment [6] (setting [7]); 56% in experiment [6] (setting [8]); 88.2% (active) in experiment [6] (at 50.0 µM).
For `O=C(c1ccc(F)cc1)c1ccc(Cl)cc1Cl`, the growth inhibition in experiment [1] (setting [7]) is 96% (active); in experiment [1] (setting [8]) it was 98% (active); in experiment [1] (at 50.0 µM), 97% (active); in experiment [2] (setting [7]) it was 100% (active); in experiment [2] (setting [8]) it was 99% (active); in experiment [2] (at 50.0 µM), 98.7% (active). The growth inhibition is 100% (active) in experiment [3] (setting [7]); 99% (active) in experiment [3] (setting [8]); 93.5% (active) in experiment [3] (at 50.0 µM); 99% (active) in experiment [4] (setting [7]); 100% (active) in experiment [4] (setting [8]); 98.2% (active) in experiment [4] (at 50.0 µM). The growth inhibition in experiment [5] (setting [7]) was 99% (active); in experiment [5] (setting [8]) it was 100% (active); in experiment [5] (at 50.0 µM), 98.9% (active); in experiment [6] (setting [7]), 99% (active); in experiment [6] (setting [8]), 99% (active); in experiment [6] (at 50.0 µM), 99.2% (active).
For `CC(C)(C)OC(=O)c1ccc(NCC2=C(Br)C(=O)C=CC2=O)cc1`, the growth inhibition in experiment [1] (setting [7]) was 18%; in experiment [1] (setting [8]), 98% (active); in experiment [1] (at 50.0 µM), 89.8% (active); in experiment [2] (setting [7]) it was 12%; in experiment [2] (setting [8]), 99% (active); in experiment [2] (at 50.0 µM), 94% (active). Also, the growth inhibition is 15% in experiment [3] (setting [7]); 97% (active) in experiment [3] (setting [8]); 83.4% (active) in experiment [3] (at 50.0 µM); 5% in experiment [4] (setting [7]); 94% (active) in experiment [4] (setting [8]); 89.1% (active) in experiment [4] (at 50.0 µM). Moreover, the growth inhibition in experiment [5] (setting [7]) is 0%; in experiment [5] (setting [8]), 96% (active); in experiment [5] (at 50.0 µM) it was 80.8% (active); in experiment [6] (setting [7]), 14%; in experiment [6] (setting [8]), 99% (active); in experiment [6] (at 50.0 µM), 89.5% (active).
Regarding `O=C(NC(OCc1ccccc1)(C(F)(F)F)C(F)(F)F)OCc1ccccc1`, the growth inhibition in experiment [1] (setting [7]) is -14%; in experiment [1] (setting [8]), 98% (active); in experiment [1] (at 50.0 µM), 96% (active); in experiment [2] (setting [7]), -5%; in experiment [2] (setting [8]), 92% (active); in experiment [2] (at 50.0 µM), 91% (active). Further, the growth inhibition was -9% in experiment [3] (setting [7]); 98% (active) in experiment [3] (setting [8]); 93.7% (active) in experiment [3] (at 50.0 µM); 11% in experiment [4] (setting [7]); 96% (active) in experiment [4] (setting [8]); 94.8% (active) in experiment [4] (at 50.0 µM). In addition, the growth inhibition was 13% in experiment [5] (setting [7]); 95% (active) in experiment [5] (setting [8]); 94.5% (active) in experiment [5] (at 50.0 µM); 2% in experiment [6] (setting [7]); 98% (active) in experiment [6] (setting [8]); 96.5% (active) in experiment [6] (at 50.0 µM).
Consider `CC(C)=CCC/C(C)=C/COC(=O)Nc1ccccc1`, for which the growth inhibition in experiment [1] (setting [7]) is -7%; in experiment [1] (setting [8]), -5%; in experiment [1] (at 50.0 µM), 15.7%; in experiment [2] (setting [7]), -13%; in experiment [2] (setting [8]) it was -7%; in experiment [2] (at 50.0 µM), 18.7%. The growth inhibition in experiment [3] (setting [7]) is -2%; in experiment [3] (setting [8]), 17%; in experiment [3] (at 50.0 µM) it was 62.3%; in experiment [4] (setting [7]), -40%; in experiment [4] (setting [8]), -5%; in experiment [4] (at 50.0 µM), 61%. The growth inhibition is -2% in experiment [5] (setting [7]); -1% in experiment [5] (setting [8]); 52.8% in experiment [5] (at 50.0 µM); -13% in experiment [6] (setting [7]); -11% in experiment [6] (setting [8]); 10.9% in experiment [6] (at 50.0 µM).
Regarding `O=C1c2ccc(Cl)cc2C(=O)c2cc(Cl)ccc21`, the growth inhibition in experiment [1] (setting [7]) was 7%; in experiment [1] (setting [8]), 99% (active); in experiment [1] (at 50.0 µM), 91.9% (active); in experiment [2] (setting [7]), 11%; in experiment [2] (setting [8]), 98% (active); in experiment [2] (at 50.0 µM), 46.5%. Also, the growth inhibition is 3% in experiment [3] (setting [7]); 99% (active) in experiment [3] (setting [8]); 65.3% in experiment [3] (at 50.0 µM); -12% in experiment [4] (setting [7]); 99% (active) in experiment [4] (setting [8]); 14.3% in experiment [4] (at 50.0 µM). For the same compound, the growth inhibition was 19% in experiment [5] (setting [7]); 99% (active) in experiment [5] (setting [8]); 89.2% (active) in experiment [5] (at 50.0 µM); 8% in experiment [6] (setting [7]); 99% (active) in experiment [6] (setting [8]); 77% (active) in experiment [6] (at 50.0 µM).
As to `O=S(=O)(c1ccc(NC(=S)NCc2ccncc2)cc1)N1CCCCC1`, the growth inhibition in experiment [1] (setting [7]) is -30%; in experiment [1] (setting [8]), -2%; in experiment [1] (at 50.0 µM), 15.5%; in experiment [2] (setting [7]), -11%; in experiment [2] (setting [8]), -43%; in experiment [2] (at 50.0 µM), -13.6%. The growth inhibition was -14% in experiment [3] (setting [7]); -13% in experiment [3] (setting [8]); 10.7% in experiment [3] (at 50.0 µM); 2% in experiment [4] (setting [7]); 16% in experiment [4] (setting [8]); 5.3% in experiment [4] (at 50.0 µM). Moreover, the growth inhibition in experiment [5] (setting [7]) is -31%; in experiment [5] (setting [8]), -18%; in experiment [5] (at 50.0 µM), 9.35%; in experiment [6] (setting [7]), -27%; in experiment [6] (setting [8]), -8%; in experiment [6] (at 50.0 µM), 6.9%.
Take `CCC1=CCC2C(=O)c3cc4ccccc4cc3C(=O)C2C1` (stereo not given): the growth inhibition in experiment [1] (setting [7]) is 11%; in experiment [1] (setting [8]), 26%; in experiment [1] (at 50.0 µM), 89.3% (active); in experiment [2] (setting [7]), 11%; in experiment [2] (setting [8]) it was 64%; in experiment [2] (at 50.0 µM), 96.2% (active). The growth inhibition in experiment [3] (setting [7]) was 9%; in experiment [3] (setting [8]) it was -4%; in experiment [3] (at 50.0 µM), 89.6% (active); in experiment [4] (setting [7]), 2%; in experiment [4] (setting [8]), 20%; in experiment [4] (at 50.0 µM), 37.5%. For the same compound, the growth inhibition in experiment [5] (setting [7]) is 10%; in experiment [5] (setting [8]), 61%; in experiment [5] (at 50.0 µM), 93% (active); in experiment [6] (setting [7]), 7%; in experiment [6] (setting [8]), 46%; in experiment [6] (at 50.0 µM) it was 94.8% (active).
For the compound `COC(=O)/C(C(C)=O)=C(\OC(C)=O)c1ccc(OC)c(OC)c1`, the growth inhibition in experiment [1] (setting [7]) is -14%; in experiment [1] (setting [8]), 80% (active); in experiment [1] (at 50.0 µM) it was 93.5% (active); in experiment [2] (setting [7]), -11%; in experiment [2] (setting [8]) it was 93% (active); in experiment [2] (at 50.0 µM), 91% (active). In addition, the growth inhibition in experiment [3] (setting [7]) is -5%; in experiment [3] (setting [8]), 88% (active); in experiment [3] (at 50.0 µM) it was 46.2%; in experiment [4] (setting [7]) it was -11%; in experiment [4] (setting [8]), 85% (active); in experiment [4] (at 50.0 µM), 95.5% (active). In addition, the growth inhibition in experiment [5] (setting [7]) was -2%; in experiment [5] (setting [8]), 86% (active); in experiment [5] (at 50.0 µM), 98.1% (active); in experiment [6] (setting [7]), -19%; in experiment [6] (setting [8]), 91% (active); in experiment [6] (at 50.0 µM), 60%.
In the case of `COC(=O)C1C(O)C(C)C(=O)C(C)/C=C\C=C(C)C(=O)Nc2c(C)c(OC(C)=O)c3c(c2O)C(=O)C(C)=C2OCOC(=C23)C(C)=CC(C)(O)C(O)C(C)C1O` (stereo not given), the growth inhibition in experiment [1] (setting [7]) is 9%; in experiment [1] (setting [8]), 52%; in experiment [1] (at 50.0 µM), 88.1% (active); in experiment [2] (setting [7]) it was -3%; in experiment [2] (setting [8]), 77% (active); in experiment [2] (at 50.0 µM) it was 88.8% (active). Further, the growth inhibition in experiment [3] (setting [7]) was 0%; in experiment [3] (setting [8]), 59%; in experiment [3] (at 50.0 µM), 92.2% (active); in experiment [4] (setting [7]), 9%; in experiment [4] (setting [8]), 75% (active); in experiment [4] (at 50.0 µM), 75.6% (active). Also, the growth inhibition in experiment [5] (setting [7]) was -4%; in experiment [5] (setting [8]), 76% (active); in experiment [5] (at 50.0 µM), 87.3% (active); in experiment [6] (setting [7]), -19%; in experiment [6] (setting [8]) it was 68%; in experiment [6] (at 50.0 µM), 81% (active).
